Source: paper PMC4336329 (PLoS ONE, 2015)
Among all 310,000 compounds or so, about 14,000 (4.5%) showed an effect of 50% or more. The effect is printed as a negative number. What follows is part of a selection rich in strong results, with near analogues and random picks from the rest.

Target: human ether-à-go-go-related gene (hERG) potassium channel (human, UniProt Q12809)
Assay: primary screen, population patch clamp on CHO cells stably expressing hERG; higher = less effect of the substance
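Note: peak tail current of the secondary pulse compared with the same well before compound.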

Sequence of human ether-à-go-go-related gene (hERG) potassium channel (Q12809 whole entry, looked up): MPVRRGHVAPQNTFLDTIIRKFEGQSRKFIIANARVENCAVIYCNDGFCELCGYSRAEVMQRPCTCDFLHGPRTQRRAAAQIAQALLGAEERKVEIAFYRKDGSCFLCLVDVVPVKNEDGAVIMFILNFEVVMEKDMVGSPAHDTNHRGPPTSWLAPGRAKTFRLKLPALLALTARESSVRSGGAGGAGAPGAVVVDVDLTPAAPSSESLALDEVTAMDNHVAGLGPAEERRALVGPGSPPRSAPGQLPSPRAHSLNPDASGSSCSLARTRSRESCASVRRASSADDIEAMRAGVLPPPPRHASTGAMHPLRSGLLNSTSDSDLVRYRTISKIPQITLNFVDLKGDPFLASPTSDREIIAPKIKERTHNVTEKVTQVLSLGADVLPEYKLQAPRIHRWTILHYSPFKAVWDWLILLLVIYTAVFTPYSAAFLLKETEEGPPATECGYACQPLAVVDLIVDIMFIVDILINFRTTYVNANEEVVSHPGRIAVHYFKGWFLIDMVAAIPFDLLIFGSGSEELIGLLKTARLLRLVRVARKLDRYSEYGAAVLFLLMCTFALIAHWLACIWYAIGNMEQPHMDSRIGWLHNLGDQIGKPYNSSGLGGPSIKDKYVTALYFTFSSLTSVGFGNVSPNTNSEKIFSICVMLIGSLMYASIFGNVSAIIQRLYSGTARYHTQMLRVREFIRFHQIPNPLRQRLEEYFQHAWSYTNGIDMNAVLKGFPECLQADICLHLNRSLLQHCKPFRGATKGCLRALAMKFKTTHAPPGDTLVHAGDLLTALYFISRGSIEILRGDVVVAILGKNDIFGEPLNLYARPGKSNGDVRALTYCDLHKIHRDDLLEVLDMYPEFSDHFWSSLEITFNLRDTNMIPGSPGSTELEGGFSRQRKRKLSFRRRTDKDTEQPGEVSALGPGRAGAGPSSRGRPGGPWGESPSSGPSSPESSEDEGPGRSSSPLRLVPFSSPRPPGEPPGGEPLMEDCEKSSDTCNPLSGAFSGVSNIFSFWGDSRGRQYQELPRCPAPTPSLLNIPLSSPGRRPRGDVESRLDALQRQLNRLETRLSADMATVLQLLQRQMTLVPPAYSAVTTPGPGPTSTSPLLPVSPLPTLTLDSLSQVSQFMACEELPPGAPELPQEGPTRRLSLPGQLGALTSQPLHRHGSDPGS

| SMILES | hERG current change (%, negative = inhibition) at 10uM |
| --- | --- |
| COc1cc(C(=O)NC2CCN(Cc3ccccc3)CC2)cc(Cl)c1OC(C)C | -61.2% |
| COc1ccc(/C=C(/NC(=O)c2ccc(C)cc2)C(=O)NCc2ccncc2)cc1 | -66.2% |
| CCCCNS(=O)(=O)c1ccc(S(=O)(=O)NCc2ccncc2)cc1 | -9.06% |
| OC1(c2ccccn2)COc2ccccc2O1 (stereo not drawn) | -10.5% |
| Cc1ccc(F)cc1NC(=O)N1CCN(c2ccnc3cc(Cl)ccc23)CC1 | -67% |
| [O-][n+]1c2ccccc2c2n1CCN1CCOC21c1ccc(Cl)cc1 (stereo not drawn) | -42.3% |
| C=C(C)c1cccc(C(C)(C)NC(=O)NC2CN3CCC2CC3)c1 (stereo not drawn) | 1.14% |
| O=C(COc1ccc2ccccc2c1)N/N=C/C1CC=CCC1 (stereo not drawn) | 1.93% |
| Cc1ccccc1NNC(N)=S | 5.65% |
| COc1ccc(-c2nc(C#N)c(N3CCC(C(N)=O)CC3)o2)cc1 | -15.6% |
| Cc1cccc(-n2c(Cc3ccccc3)nnc2SCc2ccc([N+](=O)[O-])cc2)c1 | -37.6% |
| CO/N=C/C=C1/N(C)c2ccccc2C1(C)C | 19.8% |
| N#Cc1ccc(OCC(=O)OCC(=O)Nc2cc(C(F)(F)F)ccc2N2CCOCC2)cc1 | -57.7% |
| CN(C)c1cccc2cccc(N(C)C)c12 | -3.13% |
| COc1ccc(CN2CCCC(C(=O)c3ccc(SC)cc3)C2)cc1Cn1cccn1 (stereo not drawn) | -80.3% |
| CCOCC(O)CSCc1ccc(Cl)cc1 (stereo not drawn) | 1.1% |
| O=C(OCC(=O)c1c[nH]c2ccccc12)c1cc2ccccc2cc1O | 1.38% |
| COCc1ccc(CN2CCC(C(=O)Nc3cccc(-c4cscn4)c3)CC2)o1 | -18.9% |
| CCOC(=O)N1CCN(C(=O)c2csc3c2CCCCC3)CC1 | 8.08% |
| Cc1ccc(N2C(=O)CC(Nc3ccc(Cl)c(S(=O)(=O)N(C)C)c3)C2=O)c(C)c1 (stereo not drawn) | -4.31% |
| O=C(NC1CCN(S(=O)(=O)c2ccc(Cl)cc2)CC1)c1cccnc1 | 0.584% |
| Cn1c(N)c(C(=O)COc2ccc(Cl)cc2Cl)c(=O)n(C)c1=O | 2.07% |
| CN(C)CCCOc1ccc2c(c1)Sc1ccccc1CC2=O.Cl | -74.3% |
| CC(C)c1ccc(CN2CCC(C(=O)NCc3cccnc3)CC2)cc1.O=C(O)C(=O)O | -52.1% |
